The panel holds about 83,000 compounds, 20% with a hit somewhere; the sample as a whole holds those more often.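 Results are percent growth after 48 hours of single-concentration exposure. 100 means growth as in untreated cells, lower positive values show inhibition; negative values down to -100 show cell death.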 A number with no mark means an inactive call. Activity calls are given as the source filed them. How the source made its calls: active means growth percent below 10; inactive means the rest.

Drawing on PubChem BioAssay (NCI), this text covers growth for 25 compounds.

This experiment concerns MDA-MB-468 breast. Kind of experiment: NCI-60 one-dose screen, 48 h (100 = growth as untreated, 0 = no growth, -100 = all killed). Particulars: 10 µM unless noted.
Regarding `C[C@@H](N)c1ccc(C(=O)Nc2ccnc3[nH]ccc23)cc1`, the growth is 49.2%.

Consider `Cn1cc(-c2csc(-c3cn(CCNC(=O)OC(C)(C)C)c4ccc(F)cc34)n2)c2cccnc21`, for which the growth is 19.5%.

On to `COc1ccc(Oc2ccccc2NC(=O)CNC(=O)c2cccc3ccccc23)cc1`, for which the growth is 23.7% [5 µM].

`N#Cc1ncc(-c2cc(F)c(F)c(F)c2)c(NC2CCCCCC2)n1`: the growth is 87.6%.

Consider `COP(=O)(OC)C(C)(C)CC(=O)CC(C#N)(C#N)C(C#N)C#N`, for which the growth is 104%.

On to `Cc1nn(-c2ccc([N+](=O)[O-])cc2)c2ncnc(NCCc3ccccc3)c12`, for which the growth is 111%.

For the compound `NS(=O)(=O)c1ccc(Nc2nc(O)c(/C=C3\C=Nc4ccccc43)s2)cc1`, the growth is 104%.

In the case of `CC(C)C1=C[C@@]23CC[C@@H]4[C@](C)(CCC[C@@]4(C)C(=O)N4CCCNCC4)[C@H]2C[C@@H]1[C@H]1C(=O)CCC(=O)[C@H]13`, the growth was 101%.

With `CC1CN(CCCOC(=O)Nc2ccc(Cl)cc2)CCN1C(C)(C)C` (stereo not given), the growth is 104%.

Consider `C=C1C(=O)O[C@H]2[C@H]1CC/C(COC(=O)NCCc1ccc(OC)cc1)=C\CC[C@@]1(C)O[C@@H]21`, for which the growth is -2.57% (active).

For `N#CC1C=Cc2c(ccc3ccccc23)N1C(=O)c1ccccc1` (stereo not given), the growth is -10.5% (active).

For `CCN1CCN(c2ccc(Nc3cc(-c4cccnc4Nc4c(Cl)c(OC)cc(OC)c4Cl)ncn3)cc2)CC1`, the growth was 89.6%.

With `COc1ccc(-c2cc(-c3ccc(Cl)cc3)c(C#N)c(=O)n2CCCCC(=O)Nc2ccccc2N)cc1`, the growth was 47.9%.

For `CC(C)C(C(=O)NCCN1CCOCC1)N1C(=O)/C(=C/c2ccc(Br)cc2)SC1=S` (stereo not given), the growth is 99.2%.

On to `Cc1ccc(S(=O)(=O)c2ccccc2)cc1`, for which the growth is -10.8% (active).

As to `CCOC(=O)Nc1ccc2nc(-c3cscn3)[nH]c2c1`, the growth is -2.03% (active).

Regarding `COc1ccc(-c2nc(SCC(C)C)nc(N/N=C(/C)c3ccc(OC)c(OC)c3)c2C#N)cc1`, the growth was 91.5%.

For the compound `O=C1NC(=O)N(Cc2ccccc2)CC1Br` (stereo not given), the growth is 104%.

In the case of `Oc1c(C(Nc2cccc3ccccc23)c2ccccc2)ccc2cccnc12` (stereo not given), the growth was 26.7%.

Regarding `COc1cc(-c2nc3sccn3c2-c2ccnc(NCCNS(=O)(=O)c3ccc(F)cc3)n2)ccc1F`, the growth was 4.24% (active).

As to `Cn1cc(-c2nnc(-c3cn(C)c4ncc(Br)cc34)s2)c2cc(Br)ccc21`, the growth is 101%.

Turning to `CCN(CC)CCCC(C)N/C(c1cccc(OC)c1)=c1\c(=O)[nH]n(-c2c3ccccc3nc3ccccc23)c(=O)\c1=C(/NC(C)CCCN(CC)CC)c1cccc(OC)c1` (stereo not given), the growth is -56.2% (active).

In the case of `CCOc1ccc(-n2c(-c3cc(OC)c(OC)c(OC)c3)nnc2-c2ccc(OC)cc2N)cc1`, the growth is 1.83% (active).

With `COc1cnc2c(c1)C(=O)c1c-2n(CCCCl)c(=O)c2ccncc12`, the growth is 34.1%.

`CC(C)CCN(CCC(C)C)CC(=O)Nc1ccc(S(=O)(=O)c2ccc(NC(=O)CN(CCC(C)C)CCC(C)C)cc2)cc1`: the growth is 46.5%.
